Out of some 200,000 compounds screened, about 110 (0.055%) were called active. The sample holds actives, similar compounds and a random draw of the others, so the mix is not that of the screen. Cut-off read from the data, not from the text of the source: active = inhibition above about 50%; inactive = the rest.

By inhibition is commonly meant the relative decrease from the control value, in per cent.

This assay deals with Serine/threonine-protein kinase D1 (Homo sapiens) (UniProt Q15139). Briefly: protein kinase D1 activity blockers – biochemical, fluorescence polarization (AID 797). The conditions noted are these: PKD1 kinase fluorescence polarization assay; hits give high values; concentration not given here.
Serine/threonine-protein kinase D1 (Homo sapiens), sequence (Q15139 whole entry, looked up): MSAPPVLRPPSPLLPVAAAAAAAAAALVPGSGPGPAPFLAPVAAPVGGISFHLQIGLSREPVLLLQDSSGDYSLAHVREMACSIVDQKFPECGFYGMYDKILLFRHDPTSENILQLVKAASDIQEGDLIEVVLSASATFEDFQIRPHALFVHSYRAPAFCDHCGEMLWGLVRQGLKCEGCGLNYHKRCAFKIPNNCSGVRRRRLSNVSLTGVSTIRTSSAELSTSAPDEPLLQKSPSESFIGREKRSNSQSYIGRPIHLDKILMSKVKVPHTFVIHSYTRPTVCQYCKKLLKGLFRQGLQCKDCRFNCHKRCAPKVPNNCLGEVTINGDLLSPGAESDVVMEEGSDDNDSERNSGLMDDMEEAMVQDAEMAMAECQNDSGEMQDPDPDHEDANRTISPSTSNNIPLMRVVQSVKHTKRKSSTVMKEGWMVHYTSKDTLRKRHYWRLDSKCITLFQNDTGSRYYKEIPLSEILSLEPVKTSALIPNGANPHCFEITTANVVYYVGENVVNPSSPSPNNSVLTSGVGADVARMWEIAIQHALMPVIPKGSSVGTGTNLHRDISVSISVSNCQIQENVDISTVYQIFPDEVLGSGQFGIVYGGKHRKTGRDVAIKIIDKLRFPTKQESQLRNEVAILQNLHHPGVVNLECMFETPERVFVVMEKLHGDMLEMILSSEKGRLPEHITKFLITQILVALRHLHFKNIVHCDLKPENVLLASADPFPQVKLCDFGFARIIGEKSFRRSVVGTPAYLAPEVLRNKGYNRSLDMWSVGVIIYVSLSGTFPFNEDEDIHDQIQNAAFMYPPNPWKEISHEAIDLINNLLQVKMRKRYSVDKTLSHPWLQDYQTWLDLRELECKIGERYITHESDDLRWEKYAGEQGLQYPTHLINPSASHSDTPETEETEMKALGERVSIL
In the case of `CCc1nnc(NC(=O)CSc2nc(SC)ns2)s1`, the inhibition is 1.32% (inactive).

Turning to `COc1ccc(NC(=O)CCNS(=O)(=O)c2ccc3c(c2)c(=O)n(C)c(=O)n3C)cc1OC`, the inhibition was -3.26% (inactive).

As to `COc1ccc(-c2ccc(CCC(=O)O)n2-c2ccc(O)cc2)cc1`, the inhibition is -3.57% (inactive).

As for `Cc1ccc(NC(=O)C2CCCN(S(=O)(=O)c3c(C)noc3C)C2)c(C)c1` (stereo unspecified), the inhibition was 72.5% (active).

With `Oc1ccc2ccc3cccc[n+]3c2c1`, the inhibition is -0.84% (inactive).

Turning to `Cn1c(CCC(=O)Nc2ccccc2F)nnc1SCC(=O)Nc1ccccc1Cl`, the inhibition was -1.31% (inactive).

In the case of `CCCCSc1nc2ccccc2[nH]1`, the inhibition is -6.36% (inactive).

As for `CCCCn1nc(C(=O)OCC(=O)Nc2sccc2C(N)=O)c2ccccc2c1=O`, the inhibition is 4.31% (inactive).

In the case of `COc1ccc(S(=O)(=O)N2CCN(C(=O)NC3CCCCC3)CC2)cc1`, the inhibition is -1.15% (inactive).

Take `CCCCC(=O)Nc1ccc(C(=O)Nc2cc(C(F)(F)F)ccc2Cl)cc1`: the inhibition was -1.39% (inactive).

For `CCCOC(=O)c1ccc(N2C(=O)c3ccccc3C2=O)cc1`, the inhibition is 1.49% (inactive).

As for `Cc1ccc2c(=O)oc(N(C)C)nc2c1`, the inhibition was 1.27% (inactive).

Consider `CCCC1(C(=O)OC)NC(c2ccco2)C2C(=O)N(C)C(=O)C21` (stereo unspecified), for which the inhibition was -3.52% (inactive).

On to `COC(=O)[C@@H]1CC[C@H](C)[C@@H](c2ccc(C)cc2)N1C(=O)c1ccc(/C=N/O[C@H](C)c2cn([C@@H]3COC[C@H]3O)nn2)cc1`, for which the inhibition was -8.4% (inactive).

As to `O=C1CCCC2=C1C(c1cccs1)CC(=O)N2c1ccc(F)cc1` (stereo unspecified), the inhibition is -3.47% (inactive).

For `C/C(N)=C(/C#N)C(=O)COC(=O)c1cc(-c2cccc(Br)c2)nc2ccccc12`, the inhibition is -0.94% (inactive).

`O=[N+]([O-])c1ccccc1SNc1ccccn1`: the inhibition was -1.62% (inactive).

With `CN(C)/C=C(\C#N)C(=O)c1cccnc1Oc1cccc(F)c1`, the inhibition was 5.99% (inactive).

As to `Cc1cc(C)cc(C(=O)NC(=S)Nc2ccc3[nH]c(=O)[nH]c3c2)c1`, the inhibition was 20.7% (inactive).

`CC(C)(C)c1nnc(N/N=C/c2ccc(O)cc2)n(N)c1=O`: the inhibition was -3.71% (inactive).

With `Cn1cc(/C=C/c2nc3ccccc3c(=O)n2-c2cccc([N+](=O)[O-])c2)c2ccccc21`, the inhibition was -2.78% (inactive).

In the case of `CCN(CC)CC1(O)CCN(C(=O)c2ccc(Cl)c(Cl)c2)CC1`, the inhibition is 6.8% (inactive).

`CNC(=O)COC(=O)c1cc(-c2ccc(OC)cc2)nc2ccccc12`: the inhibition is -3.14% (inactive).

In the case of `Cc1ccc(-c2nnc(SCC(=O)N/N=C/c3cccs3)n2-c2ccc(C)cc2)cc1`, the inhibition is -3.67% (inactive).

In the case of `CC(C)CC(CO)N1CCN(C(=O)c2ccc(Cl)cc2Cl)CCC1=O` (stereo unspecified), the inhibition is -14% (inactive).

For `CCN(CC)CCNC(=O)CCCCCn1c(=O)[nH]c2cc(C(=O)OC)ccc2c1=O`, the inhibition was -5.2% (inactive).

The values are drawn from PubChem BioAssay AID797 (University of Pittsburgh Molecular Library Screening Center, 2007).
